Results taken from article PMC4336329 (PLoS ONE, 2015).
The whole screen tested about 310,000 compounds, of which about 14,000 (4.5%) showed an effect of 50% or more. The effect is printed as a negative number. Shown is part of a subset that was picked to be rich in strong results.

Each compound was assayed against human ether-à-go-go-related gene (hERG) potassium channel (human, UniProt Q12809) (assay: primary screen, population patch clamp on CHO cells stably expressing hERG; higher = less effect of the substance).
Chain of human ether-à-go-go-related gene (hERG) potassium channel (Q12809 whole entry, looked up): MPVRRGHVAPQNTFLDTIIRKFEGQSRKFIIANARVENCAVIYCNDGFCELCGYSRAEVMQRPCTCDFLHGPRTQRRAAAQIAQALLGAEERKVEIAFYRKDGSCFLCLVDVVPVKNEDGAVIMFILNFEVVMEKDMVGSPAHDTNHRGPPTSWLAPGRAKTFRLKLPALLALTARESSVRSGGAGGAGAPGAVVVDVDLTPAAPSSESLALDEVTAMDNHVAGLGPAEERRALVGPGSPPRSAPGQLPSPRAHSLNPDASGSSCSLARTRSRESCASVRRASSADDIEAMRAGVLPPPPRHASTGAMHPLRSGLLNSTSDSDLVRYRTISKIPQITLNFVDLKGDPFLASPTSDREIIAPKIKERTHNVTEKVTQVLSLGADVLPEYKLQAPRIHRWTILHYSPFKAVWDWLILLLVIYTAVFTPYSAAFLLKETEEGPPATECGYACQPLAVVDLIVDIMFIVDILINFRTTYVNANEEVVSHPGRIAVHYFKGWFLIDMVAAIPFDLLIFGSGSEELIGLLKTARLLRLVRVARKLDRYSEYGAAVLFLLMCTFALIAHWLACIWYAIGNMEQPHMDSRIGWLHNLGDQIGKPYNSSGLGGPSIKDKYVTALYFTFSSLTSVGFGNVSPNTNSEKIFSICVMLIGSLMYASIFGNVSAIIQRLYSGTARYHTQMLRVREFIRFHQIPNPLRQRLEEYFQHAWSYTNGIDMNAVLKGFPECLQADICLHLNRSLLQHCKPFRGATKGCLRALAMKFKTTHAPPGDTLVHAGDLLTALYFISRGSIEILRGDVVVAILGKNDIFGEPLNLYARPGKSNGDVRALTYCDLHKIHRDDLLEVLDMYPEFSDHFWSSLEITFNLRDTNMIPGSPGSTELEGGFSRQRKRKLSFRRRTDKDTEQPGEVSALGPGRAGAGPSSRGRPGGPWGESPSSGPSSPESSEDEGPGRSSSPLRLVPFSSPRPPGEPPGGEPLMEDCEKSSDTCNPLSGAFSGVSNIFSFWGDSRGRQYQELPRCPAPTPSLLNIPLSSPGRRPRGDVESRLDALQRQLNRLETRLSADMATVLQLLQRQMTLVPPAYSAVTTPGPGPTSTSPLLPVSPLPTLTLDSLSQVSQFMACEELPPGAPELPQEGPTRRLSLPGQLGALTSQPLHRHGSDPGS
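Further: peak tail current of the secondary pulse compared with the same well before compound.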

SMILES	hERG current change (%, negative = inhibition) at 10uM [%]
COc1ccc(C(=O)N2CCN(Cc3ccccc3[N+](=O)[O-])CC2)cc1.O=C(O)C(=O)O	-58.9
CCN(CC#CCC1(O)c2ccccc2-c2ccccc21)C(C)C	-9.99
O=C(O)c1ccc2c(c1)OCCCO2	4.27
CC(C)NC(=O)C(=O)NCCN1CCN(C(=O)c2ccc(C(C)(C)C)cc2)CC1	-3.01
COC(=O)c1ccc2c(=O)n(CCN3CCOCC3)c(SCC(=O)Nc3cccc(OC)c3)nc2c1	-37.9
CCN1CCN(C(c2cccs2)C(C)NC(=O)NC2CCCCC2)CC1 (centres unmarked)	-45.5
CCOc1ccc(CN(CCO)CCO)cc1[N+](=O)[O-].Cl	-62.9
CCCCN(C(=O)CSc1nnnn1C)C1CCS(=O)(=O)C1 (centres unmarked)	-28.1
CSc1nc2sc3c(c2c(=O)n1C)CCCC3	-13.5
O=C(NC1CCN(C(=S)NCc2ccco2)CC1)NC12CC3CC(CC(C3)C1)C2	5.73
O=C(NCCc1cccc(F)c1)C1CCCN(c2nc3ccccc3s2)C1 (centres unmarked)	7.76
O=C1CCC(CCC(=O)N2CCCC(C(=O)c3ccc4c5c(cccc35)CC4)C2)=NN1 (centres unmarked)	-54.4
O=C(Nc1ccc(S(=O)(=O)N2CCCC2)cc1)C1CCCN1C(=O)c1cccs1 (centres unmarked)	0.837
O=C1COc2ccc(S(=O)(=O)CCC(=O)N3CCN(c4cccc(Cl)c4)CC3)cc2N1	-58.4
N#CC(C#N)=C1C=CC=CN1/C(=C\c1ccco1)C(=O)c1ccc(Br)cc1	-46.5
Cl.c1ccc2c(c1)oc1c(NCCCn3ccnc3)ncnc12	-58.7
COc1ccc(N2CCN(C3CCCN(Cc4cccc(OC)c4)C3)CC2)cc1 (centres unmarked)	-64.4
COc1cc(CNc2ncc(-c3ccc(Cl)cc3)n2C)cc(OC)c1OC.O=C(O)C(=O)O	-66.9
Cc1[nH][nH]c(=O)c1C(c1ccc(O)c([N+](=O)[O-])c1)c1c(C)[nH][nH]c1=O	18.8
O=C(O)c1cc([N+](=O)[O-])ccc1N1CCCCC1	-1.28
Cc1cccc(N2CN=c3s/c(=C\c4ccccn4)c(=O)n3C2)c1	-1.21
CCOc1ccc2[nH]c3c(N4CCC5(CC4)OCCO5)ncnc3c2c1	5.84
CNCCCOc1ccc(Cl)cc1C(C)(C)C.O=C(O)C(=O)O	-20.6

SMILES	hERG current change (%, negative = inhibition) at 10uM [%]
Cc1ccc(-n2nc3c(c2NC(=O)CC(C)C)CS(=O)(=O)C3)c(C)c1	25
COc1ccc2nc(NC(=O)[C@@H]3CCCN3C(=O)c3cccs3)sc2c1	-56.4
NC(=O)C1CCN(CC(=O)Nc2cccnc2Cl)CC1	19.4
COCCN1Cc2cccc(C(=O)Nc3ccc(S(=O)(=O)N4CCOCC4)cc3)c2C1=O	27.3
COc1ccccc1C(=O)N1CCN(C2CCN(Cc3ccccc3)CC2)CC1	-23.2
COc1ccc(-n2c(-c3ccco3)nc3c(cnn3-c3ccc(C)cc3)c2=O)cc1	1.88
COc1ccc(CCNC(=O)[C@@H](NC(=O)N2CCn3c2nc2ccccc23)C(C)C)cc1OC	-14.3
N#Cc1ccc(C(=O)N2CCN(S(=O)(=O)c3ccc(Cl)s3)CC2)cc1	-49.9
Cl.OC(CN1C2=NCCN2c2ccccc21)c1ccccc1 (centres unmarked)	-42.7
O=C(NCCN1CCN(C(=O)c2cccc([N+](=O)[O-])c2)CC1)C(=O)NCc1ccc(Cl)cc1	-50.1
CC(C)[C@@H](COc1ccccc1)N1CCN(Cc2ccccc2)CCC1=O	-29.6
O=C(Nc1ccc(Br)c(C(F)(F)F)c1)c1ccc(C(F)(F)F)cc1	11.8
COc1ccc(S(=O)(=O)N2CCC(N3CCN(c4ccccc4OC)CC3)CC2)cc1	-66.5
CC(=O)N1CCN(S(=O)(=O)c2cccc(C(=O)N(Cc3ccccc3)c3ccc(C)cc3)c2)CC1	-61.2
CN(CC(=O)Nc1ccc(S(N)(=O)=O)cc1)C1CCCCC1	-1.84
O=c1c2ccccc2nc2n1C(CSCc1cccc(C(F)(F)F)c1)CS2 (centres unmarked)	-23.4
CCOc1ccccc1N(CC)C(=O)Cn1ncc2c(=O)oc3ccccc3c21	-26.1
Cc1ccc(OCC(O)CN2CCc3ccccc3C2)c(C)c1.Cl (centres unmarked)	-72.3
CCCN1CCN(C(=O)c2oc3ccccc3c2NC(=O)C2CC2)CC1	-42.6
Cc1ccc(CN2CCN(Cc3ccc(C)s3)CC2CCO)cc1 (centres unmarked)	-73.3
O=S(=O)(c1ccccc1C(F)(F)F)N1CCN(S(=O)(=O)c2ccccc2C(F)(F)F)CC1	-2.32
O=C(CN1CCN(c2ccc(C(F)(F)F)cn2)CC1)Nc1ccc2c(c1)OCO2	-14
CC(=O)Nc1sc(-c2ccccc2)nc1-c1ccccc1	14

SMILES	hERG current change (%, negative = inhibition) at 10uM [%]
Nc1nnc(SCC(=O)Nc2ccc(F)c(Cl)c2)n1-c1ccccc1	-70.7
CCC(CC)C(=O)Nc1ccc(-c2cn3cccnc3n2)cc1	4.74
O=C(c1cccnc1)N1CCC(Oc2ccc(C(=O)N3CCCC(O)C3)cc2)CC1 (centres unmarked)	-0.912
CCn1c2ccccc2c2cc(/C=N/O)ccc21	40.6
Cc1ccc(NC(=O)CCl)c(C)c1	21.6
CC(C)(C)N1CC(C(=O)Nc2ccc(C#N)cc2)CC1=O (centres unmarked)	11.6
O=C(NCCc1ccco1)C(=O)NCC1OCCCN1S(=O)(=O)c1cc(F)ccc1F (centres unmarked)	-8.36
Cc1ccc(C)c(S(=O)(=O)N2CCN(C(=O)CCNS(=O)(=O)c3ccccc3)CC2)c1	-33.6
O=C(NS(=O)(=O)Oc1ccc(Cl)cc1)OC[C@@H]1CCCN2CCCC[C@H]12	28.2
CCOc1ccc(CN(C)C(=O)NNC(=O)c2ccc(C)cc2)cc1OC	16.8
COc1ccc(CNC2CCCc3ccccc32)cc1OC.O=C(O)C(=O)O (centres unmarked)	-25.3
C/C(=N\NC(=O)c1ccc(Cl)c(Cl)c1)c1cccc(NC(=O)C(C)C)c1	1.91
Cc1cc(Cl)c(OCCCn2cncn2)c(Br)c1	-14.1
CN(C)CCn1c(=O)n(Cc2ccco2)c(=O)c2c3c(sc21)CCCCC3	-50.4
CCCNC(=O)CCn1c(-c2ccc(C)cc2)cc(C(=O)OCC)c1C	-6.08
COc1ccc(CCNC(=O)c2cccc(S(=O)(=O)NC(C)c3ccccc3)c2)cc1 (centres unmarked)	6.04
O=C(c1ccc(CNS(=O)(=O)c2ccccc2)cc1)N1CCC2(CC1)OCCO2	-4.16
CC(C)c1nnc(NC(=O)c2cc3ccccc3o2)s1	11.1
CCOC(=O)Cc1csc(NC(=O)Cc2ccc(Cl)cc2)n1	-15.1
CCCCN(C(=O)CN1CC(C)OC(C)C1)c1c(N)n(CC(C)C)c(=O)[nH]c1=O (centres unmarked)	9.06
Cc1cccc(C)c1N(CC(O)Cn1c2ccccc2c2ccccc21)S(C)(=O)=O (centres unmarked)	18.6
Cc1csc(NC(=O)CSc2nnc(CCNC(=O)c3cccs3)n2C)n1	8.1
COCCSc1ccccc1C(=O)N1CCc2ccccc21	15.1

SMILES	hERG current change (%, negative = inhibition) at 10uM [%]
C/C(=N\OC(=O)c1c(-c2ccccc2Cl)noc1C)c1nccs1	-2.44
NC(=O)Cn1c(=O)n(C2CCCCC2)c(=O)c2c3c(sc21)CCCCC3	-6.3
Cc1ccc(-n2nc(C(=O)O)cc2-c2ccc(Cl)cc2)cc1	24.9
COc1ccc(NC(C)=[N+](C)CCNS(=O)(=O)c2ccc(Cl)cc2)cc1.[I-]	-70.2
O=C(c1ccc(Cl)cc1)N(Cc1cccs1)C1CCS(=O)(=O)C1 (centres unmarked)	-24.4
CCC(C)C(NC(=O)OCc1ccccc1)C(=O)NCC(c1ccccc1)N(C)C (centres unmarked)	-7.1
COc1ccc(CNC(=O)c2c(C)nc3ccccn23)cc1	-12.1
Cc1nc(N)nc(Nc2ccc(Cl)cc2)c1Br	-7.99
Cc1ccc(C(=O)c2oc3ccc(Cl)cc3c2NC(=O)CN2CCN(C)CC2)cc1	-74.3
O=C(Nc1ccccc1F)c1ccccc1-c1ccc(C(F)(F)F)cc1	-5.12
Nn1c(SCC(=O)Nc2ccc3c(c2)OCO3)nnc1C1CC1	7.91
Cc1ccc(S(=O)(=O)N2CCN(C(=O)CN3CCN(C)CC3)C2)cc1	14.1
CCOCc1nnc(NC(=O)C2CC(=O)N(C3CCCC3)C2)s1 (centres unmarked)	4.92
CCOC(=O)c1c(-c2ccccc2)oc2ccc(OC)cc12	1.46
O=C(C(NS(=O)(=O)c1cccc2nsnc12)c1ccccc1)N1CCN(c2ccccn2)CC1 (centres unmarked)	-64.8
CCCCn1c(-c2csc3ccccc23)n[nH]c1=S	12.8
COC(=O)c1sccc1NC(=S)NCc1ccc(Cl)cc1	9.11
COc1ccc(-c2cc(C(=O)N3CC4(C)CC3CC(C)(C)C4)no2)cc1OC (centres unmarked)	-20.1
Cc1ccc(NC(=O)c2ccccc2Br)cc1S(=O)(=O)N(C)C	-1.84
Cc1ccc(S(=O)(=O)N2CCOCC2)cc1NC(=O)Cn1ccsc1=N.Cl	-5.64
